PubChem BioAssay (NCATS)
Where “and” joins values, the source holds several entries; their conditions need not be identical. Equal values may be shown once. Records with an inconclusive call do not appear. Unmarked numbers belong to inactive results. Calls of active or inactive are those of the source. The call rests on the fitted dose curve; in most records, active means well fitted inhibition curve with a large enough effect; inconclusive means small, poorly fitted or top-dose-only effect; inactive means flat fitted curve, though single readings scatter.
On the % scale 0 is the no-effect control and ±100 the full control effect; potency means the concentration at half of the fitted maximal effect.

These compounds were tested on CRL-7250 (assay: Cytotoxic Profiling of Annotated Libraries Using Quantitative High-Throughput Screening (AID 1296008; further: nearly all actives have a fitted effect of over 60% in size)). Conditions: Five cell lines viability, CellTiter-Glo ATP luminescence, 48-72 h; max response: hits give low values.
Outline: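 Compounds were pin-transferred onto cells and incubated 48 or 72 hr at 37 degree Celsius, 95% humidity. CellTiter-Glo was added, plates sat 10 min at room temperature, then ATP-coupled luminescence was imaged as the viability read-out.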
With C=C1CC2OC(=O)C(=C)C2C(OC(=O)/C(C)=C\C)CC2(C)OC1=CC2=O (stereo unspecified) the Potency was 14.3 µM (active). Cc1cc(Nc2nc(-c3ccccc3)nc3ccccc23)n[nH]1 was tested, and the Potency was 5.17 µM (active). Nc1ncnc2c1nc(Cl)n2C1OC2COP(=O)(O)OC2C1O (stereo unspecified) was tested, and the Potency was 6.51 µM (active). With CC(=O)OC(C)(C)/C=C/C(=O)[C@](C)(O)[C@H]1C(O)C[C@@]2(C)[C@@H]3CC=C4[C@@H](C=C(O[C@@H]5O[C@H](CO)[C@@H](O)[C@H](O)[C@H]5O)C(=O)C4(C)C)[C@]3(C)C(=O)C[C@]12C (stereo partly specified) the outcome was “inactive”. With O=C1NC(=O)C(c2cnc3ccccn23)=C1c1cn2c3c(cc(F)cc13)CN(C(=O)N1CCCCC1)CC2 the Potency was 46.1 nM (active) and 33.1 nM (active). In the case of Cn1nc(-c2ccc(C(F)(F)F)cc2)nc2c(=O)n(C)c(=O)nc1-2, the Potency was 14.6 µM (active). With O=C(NO)c1cnc(N2CCN(S(=O)(=O)c3ccc4ccccc4c3)CC2)nc1 the Potency was 7.96 µM (active). Cc1noc(-c2ccc(-c3ccc(CC(=O)O)cc3)cc2)c1NC(=O)O[C@H](C)c1ccccc1Cl showed a max response of -11.1%. CC(=O)C1=C(O)C=C2Oc3c(C(C)=O)c(O)c(C)c(O)c3[C@]2(C)C1=O was tested, and the outcome was “inactive”. In the case of COC(=O)C1=COC(O[C@@H]2O[C@H](CO[C@@H]3O[C@H](COC(=O)/C=C\c4ccc(O)cc4)[C@@H](O)[C@H](O)[C@H]3O)[C@@H](O)[C@H](O)[C@H]2O)C2C(CO)=CCC12 (stereo partly specified), the max response was -64.3%. N#Cc1ccc(O[C@@H]2c3ccccc3C[C@H]2N2CCC[C@@H](N)C2)c(Cl)c1 showed a max response of -27.9%.
